This note sets out measurements from PubChem BioAssay (Tox21).

Unmarked numbers belong to inactive results. Records with an inconclusive call do not appear. The source made the active and inactive calls. Unless noted, calls come from the whole dose curve; as a rule, active = well fitted curve in the direction sought with a large enough effect in the repeat runs; inconclusive = weak or mixed curves; inactive = no such curve, though single readings can be large; an effect the other way counts as inactive or inconclusive.

In assay [1] the target is Thyrotropin receptor (Homo sapiens) (UniProt P16473). The experiment in a line: qHTS assay to identify small molecule agonists of the thyroid stimulating hormone receptor (TSHR) signaling pathway (AID 1224843; calls by dose curve; note: nearly all actives have a fitted effect of over 45% in size). The gist of the method:
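Agonist activity read as cAMP rise via d2/cryptate HTRF competition, 1 h room-temperature detection, in HEK293 cells expressing TSHR. Fifteen-point titrations, each run in triplicate, with a 30 min room-temperature incubation beforehand.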

Assay [2] can be described thus: qHTS assay to identify small molecule agonists of the hypoxia (HIF-1) signaling pathway - cell viability counter screen (AID 1224844; calls by dose curve; note: nearly all actives have a fitted effect of over 50% in size; note: potency is the fitted concentration of half-maximal effect). The gist of the method: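 Same wells as the HIF-1 reporter screen; ME-180 cells carrying HRE-bla, 17 hr treatment at 37C; CellTiter-Glo luminescence read after 30 min at room temperature.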
Assay [3] is described as follows: qHTS assay to identify small molecule agonists of the hypoxia (HIF-1) signaling pathway (AID 1224846; active = well fitted activation curve with a large enough effect in the signal ratio in the repeat runs, not every such curve was filed as active; the % refers to the signal ratio). The gist of the method: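 In ME-180 cells bearing an HRE-bla construct, 17 h treatment with DMSO-dissolved compounds at 37C was followed by CCF4-AM loading to quantify reporter induction.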
Assay [4] in a line: qHTS RealTime-Glo MT Cell Viability Assay in HepG2 cells - 24 hour (AID 1224867). Note: nearly all actives have a fitted effect of over 50% in size. The procedure, abridged:
(§1)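 Luminescence read-out: viable HepG2 cells reduce a prosubstrate to a NanoLuc substrate, giving a signal proportional to live cell number. Reads taken at 0, 8, 16, 24, 32 and 40 h of compound exposure at 37 C.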

A short description of assay [5]: A CellTox Green Cytotoxicity Assay to monitor cytotoxicity in HEK293 cells - 0 hour (AID 1224869). Note: nearly all actives have a fitted effect of over 50% in size. The gist of the method: (§2)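 Homogeneous no-lysis format: HEK293 cell suspension mixed with CellTox Green reagent, seeded, incubated 5 h at 37 C/5% CO2, then dosed by pintool with compound in DMSO.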
Assay [6] is described as follows: A CellTox Green Cytotoxicity Assay to monitor cytotoxicity in HEK293 cells - 40 hour (AID 1224871). Note: nearly all actives have a fitted effect of over 45% in size. The procedure, abridged:
as §2

Assay [7] can be described thus: qHTS RealTime-Glo MT Cell Viability Assay in HEK293 cells - 16 hour (AID 1224872). Note: top concentration of the series differs between compounds; nearly all actives have a fitted effect of over 50% in size. The procedure, abridged: (§3)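 Nonlytic real-time viability readout: viable cells convert prosubstrate to NanoLuc substrate, giving luminescence proportional to live cell number. HEK293, 600 cells/well, compound added after 5 h, continuous culture at 37 C.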
Assay [8] in a line: qHTS RealTime-Glo MT Cell Viability Assay in HepG2 cells - 8 hour (AID 1224873). Note: nearly all actives have a fitted effect of over 55% in size. The procedure, abridged:
(§4)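 Real-time viability: cells seeded at 600 per well together with NanoLuc and cell-permeant prosubstrate, compounds added after 5 h incubation. Luminescence tracked at 0, 8, 16, 24, 32 and 40 h of exposure.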

Assay [9] is described as follows: A CellTox Green Cytotoxicity Assay to monitor cytotoxicity in HEK293 cells - 24 hour (AID 1224875). Note: nearly all actives have a fitted effect of over 45% in size. The procedure, abridged: as §2
Assay [10] is described as follows: qHTS RealTime-Glo MT Cell Viability Assay in HepG2 cells - 32 hour (AID 1224877). Note: nearly all actives have a fitted effect of over 55% in size. The procedure, abridged:
as §1

Assay [11] can be described thus: A CellTox Green Cytotoxicity Assay to monitor cytotoxicity in HepG2 cells - 24 hour (AID 1224878). Note: nearly all actives have a fitted effect of over 45% in size. The procedure, abridged: (§5)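 Fluorescent DNA-binding dye, 600 HepG2 cells/well, 5 h preincubation then compound in DMSO; same plates read at 0–40 h, 37 C.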
A short description of assay [12]: A CellTox Green Cytotoxicity Assay to monitor cytotoxicity in HepG2 cells - 40 hour (AID 1224879). Note: nearly all actives have a fitted effect of over 40% in size. The procedure, abridged:
as §5

Assay [13] can be described thus: qHTS assay to identify small molecule agonists of H2AX (AID 1224845; active = well fitted activation curve with a large enough effect in the signal ratio in the repeat runs, not every such curve was filed as active; the % refers to the signal ratio). The gist of the method: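 Phospho-H2AX Ser139 measured by HTRF (ex 320 nm; em 665 and 620 nm) after 24 hr antibody incubation. Compounds, 15 concentrations, 0.76% DMSO, were applied to CHO-K1 cells for 3hr at 37C before lysis.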
The nature of assay [14]: qHTS assay to identify small molecule agonists of H2AX - cell viability counter screen (AID 1224847; calls by dose curve; note: top concentration of the series differs between compounds; nearly all actives have a fitted effect of over 30% in size). The gist of the method: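 Cytotoxicity counter screen in wild-type CHO-K1 cells: a 3 hr compound treatment at 37C across 15 concentrations, followed by CellTiter-Glo luminescence to gauge viable cells.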
The nature of assay [15]: qHTS assay to identify small molecule antagonists of the estrogen related receptor (ERR) signaling pathway from Tox21 library (AID 1224848). Note: nearly all actives have a fitted effect of over 50% in size. Note: potency is the fitted concentration of half-maximal effect. The procedure, abridged:
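Luciferase luminescence (ONE-Glo, 30 min room temperature) was the read-out. Cells of the NTP-supplied ERR line, 2,000 per well, were given 6 h at 37 C before compound addition in DMSO and 18 h exposure at 37 C.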

Assay [16] in a line: qHTS assay to identify small molecule agonists of the estrogen related receptor (ERR) signaling pathway from Tox21 library (AID 1224849; calls by dose curve; note: nearly all actives have a fitted effect of over 15% in size). The conditions noted are these: ERR reporter cell line, ONE-Glo luciferase, 18 h; at 92.4 µM (top of the series) unless noted. The procedure, abridged: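 Reporter cells (ERR, NTP source) treated with Tox21 10K compounds 18 h, 37 C. Readout: ONE-Glo luminescence, 30 min RT.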

Assay [17] is described as follows: qHTS RealTime-Glo MT Cell Viability Assay in HEK293 cells - 32 hour (AID 1224868). The procedure, abridged:
as §3

Assay [18] in a line: qHTS RealTime-Glo MT Cell Viability Assay in HepG2 cells - 40 hour (AID 1224870). Note: nearly all actives have a fitted effect of over 50% in size. The procedure, abridged: as §4
Assay [19] can be described thus: qHTS RealTime-Glo MT Cell Viability Assay in HEK293 cells - 40 hour (AID 1224874). Note: nearly all actives have a fitted effect of over 50% in size. The conditions noted are these: RealTime-Glo luminescence; max response: stronger effect = lower value. The gist of the method:
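Measured as luminescence from the same continuously cultured HEK293 wells at successive time points (0, 8, 16, 24, 32, 40 h) after compound addition. Reagent present from seeding; dosing at 5 h; incubation 37 C.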

The nature of assay [20]: A CellTox Green Cytotoxicity Assay to monitor cytotoxicity in HepG2 cells - 16 hour (AID 1224876). Note: nearly all actives have a fitted effect of over 45% in size. The gist of the method: as §5
% is set by controls: 0 for no effect and ±100 for the full control effect.

Sequence of Thyrotropin receptor (Homo sapiens) (P16473 whole entry, looked up): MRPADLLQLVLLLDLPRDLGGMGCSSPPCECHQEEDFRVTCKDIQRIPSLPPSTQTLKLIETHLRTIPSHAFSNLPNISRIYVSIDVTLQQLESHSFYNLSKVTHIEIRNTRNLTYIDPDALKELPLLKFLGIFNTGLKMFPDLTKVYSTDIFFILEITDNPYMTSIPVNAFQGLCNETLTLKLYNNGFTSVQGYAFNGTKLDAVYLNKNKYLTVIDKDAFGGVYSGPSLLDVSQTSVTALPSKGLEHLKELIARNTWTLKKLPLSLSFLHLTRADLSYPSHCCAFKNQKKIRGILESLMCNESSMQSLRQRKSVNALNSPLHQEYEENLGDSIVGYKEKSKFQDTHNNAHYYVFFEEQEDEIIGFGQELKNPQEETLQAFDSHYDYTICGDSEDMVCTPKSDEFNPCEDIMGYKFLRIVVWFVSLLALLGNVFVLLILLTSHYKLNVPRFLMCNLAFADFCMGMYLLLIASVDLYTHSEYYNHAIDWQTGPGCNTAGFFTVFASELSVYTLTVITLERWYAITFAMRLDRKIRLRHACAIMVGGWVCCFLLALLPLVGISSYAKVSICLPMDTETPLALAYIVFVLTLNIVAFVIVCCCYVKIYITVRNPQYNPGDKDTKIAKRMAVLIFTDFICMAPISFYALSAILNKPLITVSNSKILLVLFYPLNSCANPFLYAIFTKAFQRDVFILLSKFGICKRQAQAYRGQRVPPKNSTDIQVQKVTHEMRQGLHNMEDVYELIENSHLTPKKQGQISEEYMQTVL

Take `Cc1ccccc1C(=O)Nc1cccc(OC(C)C)c1`: the Potency result in [1], in assay [4], in assay [5], in assay [6], in [7] and in [8] was “inactive” throughout. Further, the Potency entry in assay [9], in assay [10], in assay [11] and in assay [12] was “inactive” each time. Further, the Potency in assay [2] was 27.5 µM (active). Also, in [3], the call was inactive.

As to `Cc1ccccc1CCl`, the Potency result in assay [2], in [13], in assay [14], in assay [15], in [4] and in [17] was “inactive” in each case. Besides, the Potency result in assay [5], in [18], in assay [6], in assay [7], in assay [8] and in [9] was “inactive” throughout. In addition, the Potency entry in assay [10], in assay [11] and in assay [12] was “inactive” in each case. In addition, the result in [3] was inactive. Moreover, the activity change, positive = activation in assay [16] was 7.48%. For the same compound, the max response in [19] was -6.69%.

For `C[C@@H]1CC[C@H]2[C@@H](C)C(=O)O[C@@H]3O[C@@]4(C)CC[C@@H]1[C@]32OO4`, the Potency entry in assay [1], in assay [2], in [14], in assay [17], in [5] and in assay [18] was “inactive” each time. For the same compound, the Potency entry in assay [6], in assay [8], in assay [9], in assay [20], in assay [10] and in assay [11] was “inactive” throughout. In addition, in assay [12], the Potency entry was “inactive”. Further, in assay [3], the call was inactive. Further, in assay [15], the Potency is 0.944 µM (active). The activity change, positive = activation in [16] was -38.3% [at 42.5 µM]. In addition, the max response in assay [19] was -5.45%.

As for `C=CC(=O)OC(C)(C)C`, the Potency result in assay [1], in assay [2], in [14], in assay [4], in [17] and in assay [5] was “inactive” in each case. For the same compound, the Potency result in assay [6], in [7], in [8], in assay [9], in assay [20] and in assay [10] was “inactive” each time. Also, the Potency entry in assay [11] and in assay [12] was “inactive” throughout. The outcome in [3] was inactive. Further, in [19], the max response was 13.5%.

For the compound `ClP(Cl)(Cl)(Cl)Cl`, the Potency entry in assay [1], in [2], in assay [14], in assay [15], in assay [5] and in assay [9] was “inactive” throughout. In addition, in assay [20], the Potency entry was “inactive”. For the same compound, the call in assay [3] was inactive. In addition, the activity change, positive = activation in [16] was 0.0891%.

As to `CCCCN=C=O`, the Potency entry in [1], in assay [2], in assay [14], in assay [15], in [17] and in assay [5] was “inactive” each time. Besides, the Potency entry in assay [6], in [7], in [9], in [10], in assay [11] and in [12] was “inactive” in each case. In addition, the outcome in assay [3] was inactive. Moreover, in assay [16], the activity change, positive = activation is 1.38%. Further, the max response in assay [19] is 2.49%.

As for `CCCC(=O)Cl`, the Potency result in [1], in [13], in [14], in assay [4], in [17] and in assay [5] was “inactive” each time. The Potency entry in [18], in assay [6], in [8], in [9], in [20] and in assay [10] was “inactive” throughout. Further, the Potency entry in assay [11] and in assay [12] was “inactive” throughout. Moreover, the result in assay [3] was inactive. In addition, the max response in [19] is 17%.

For `C=CC(=O)OC`, the Potency result in assay [1], in assay [2], in assay [14], in [4], in [17] and in assay [5] was “inactive” in each case. The Potency result in assay [18], in [6], in [7], in assay [9], in assay [10] and in assay [11] was “inactive” throughout. The Potency result in assay [12] was “inactive”. The compound was classed as inactive in assay [3]. In [19], the max response is 0.596%.
